# Assays:
# Assay in all cases: DAPPL (digital affinity profiling via proximity ligation, sequencing); 10 mM Tris-HCl pH 7.5, 50 mM NaCl, 1 mM DTT, 4% glycerol, room temperature, 30 min; GST-TFs on glutathione beads, 16-mer random dsDNA library, 0.1% formaldehyde crosslink after washing; high values mean tight binding
# [1] = molecular target: T1, FEV (Homo sapiens, UniProt Q99581 1-238); details: protein: recombinant; tags: N-terminal GST; dsDNA, one strand shown
# T1 sequence: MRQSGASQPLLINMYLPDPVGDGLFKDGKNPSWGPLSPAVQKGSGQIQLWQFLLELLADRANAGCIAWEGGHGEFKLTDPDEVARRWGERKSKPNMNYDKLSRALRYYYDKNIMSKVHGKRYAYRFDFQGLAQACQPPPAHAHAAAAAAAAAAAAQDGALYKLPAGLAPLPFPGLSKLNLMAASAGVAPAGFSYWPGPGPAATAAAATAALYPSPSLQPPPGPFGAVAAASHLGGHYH
# Summary of the method: (§1)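 GST fusions of human transcription factors were expressed in yeast and captured with glutathione beads. Once given DNA barcodes and pooled alongside a tag-only sample, they were incubated for 30 min at room temperature with 200 nmole of a random double-stranded 16-mer DNA library in Tris/NaCl/DTT/glycerol buffer, then washed, crosslinked (0.1% formaldehyde), proximity-ligated, PCR-amplified and sequenced on an Illumina NextSeq500. The binding signal of each hexamer is its read frequency for a factor divided by its frequency for the tag-only sample.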
# [2] = molecular target: ETV5 (Homo sapiens, UniProt P41161 1-510); details: protein: recombinant; tags: N-terminal GST; dsDNA, one strand shown
# Summary of the method: as §1
# [3] = molecular target: HSF1 (Homo sapiens, UniProt Q00613 1-529); details: protein: recombinant; tags: N-terminal GST; chain copies: 3; dsDNA, one strand shown
# Summary of the method: as §1
# [4] = molecular target: T2, SPIC (Homo sapiens, UniProt Q8N5J4 1-248); details: protein: recombinant; tags: N-terminal GST; dsDNA, one strand shown
# T2 sequence: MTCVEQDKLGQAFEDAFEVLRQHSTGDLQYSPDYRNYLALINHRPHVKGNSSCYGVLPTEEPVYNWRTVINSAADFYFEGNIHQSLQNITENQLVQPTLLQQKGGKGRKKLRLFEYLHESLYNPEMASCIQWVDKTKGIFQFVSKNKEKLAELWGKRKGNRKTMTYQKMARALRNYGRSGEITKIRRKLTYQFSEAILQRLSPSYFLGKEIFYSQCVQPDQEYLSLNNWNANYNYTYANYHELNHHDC
# Summary of the method: as §1
# [5] = molecular target: ELF4 (Homo sapiens, UniProt Q99607 1-663); details: protein: recombinant; tags: N-terminal GST; dsDNA, one strand shown
# Summary of the method: as §1
# [6] = molecular target: T3, ELK4 (Homo sapiens, UniProt P28324-2 1-405); details: protein: recombinant; tags: N-terminal GST; dsDNA, one strand shown
# T3 sequence: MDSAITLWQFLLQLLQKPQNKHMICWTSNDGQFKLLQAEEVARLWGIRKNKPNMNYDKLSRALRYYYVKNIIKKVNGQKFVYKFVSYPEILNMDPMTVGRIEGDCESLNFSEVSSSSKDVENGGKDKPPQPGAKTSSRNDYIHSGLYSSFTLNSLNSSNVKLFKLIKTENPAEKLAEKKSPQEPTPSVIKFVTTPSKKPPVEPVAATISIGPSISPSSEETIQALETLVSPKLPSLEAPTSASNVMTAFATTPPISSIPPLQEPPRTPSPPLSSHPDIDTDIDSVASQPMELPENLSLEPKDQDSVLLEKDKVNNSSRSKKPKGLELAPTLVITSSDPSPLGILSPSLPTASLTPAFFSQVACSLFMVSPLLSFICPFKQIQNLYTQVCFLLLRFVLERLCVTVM
# Summary of the method: as §1
# [7] = molecular target: T4, ETV2 (Homo sapiens, UniProt O00321 1-342); details: protein: recombinant; tags: N-terminal GST; dsDNA, one strand shown
# T4 sequence: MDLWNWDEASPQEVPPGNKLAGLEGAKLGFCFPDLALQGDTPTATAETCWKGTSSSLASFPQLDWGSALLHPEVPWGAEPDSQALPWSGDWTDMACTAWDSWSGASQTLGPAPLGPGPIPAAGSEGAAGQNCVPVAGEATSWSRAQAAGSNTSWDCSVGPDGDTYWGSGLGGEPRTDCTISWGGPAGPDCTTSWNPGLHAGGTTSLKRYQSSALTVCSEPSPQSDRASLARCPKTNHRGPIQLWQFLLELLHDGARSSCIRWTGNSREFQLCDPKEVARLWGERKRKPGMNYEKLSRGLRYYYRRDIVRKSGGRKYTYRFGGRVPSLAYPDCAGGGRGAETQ
# Summary of the method: as §1
# [8] = molecular target: T5, ELF3 (Homo sapiens, UniProt P78545 1-371); details: protein: recombinant; tags: N-terminal GST; dsDNA, one strand shown
# T5 sequence: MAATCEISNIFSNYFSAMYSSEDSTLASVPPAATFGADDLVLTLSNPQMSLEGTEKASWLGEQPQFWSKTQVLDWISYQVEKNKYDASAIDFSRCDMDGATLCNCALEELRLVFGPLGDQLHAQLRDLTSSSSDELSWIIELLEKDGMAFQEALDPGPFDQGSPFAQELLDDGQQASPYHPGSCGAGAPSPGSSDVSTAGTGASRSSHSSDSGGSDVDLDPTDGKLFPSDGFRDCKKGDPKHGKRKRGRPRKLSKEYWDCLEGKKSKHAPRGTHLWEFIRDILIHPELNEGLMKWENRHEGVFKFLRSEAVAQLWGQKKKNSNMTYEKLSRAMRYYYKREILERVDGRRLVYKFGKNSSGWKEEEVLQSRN
# Summary of the method: as §1
# [9] = molecular target: CRX (Homo sapiens, UniProt O43186 1-299); details: protein: recombinant; tags: N-terminal GST; dsDNA, one strand shown
# Summary of the method: as §1
# [10] = molecular target: ETV1 (Homo sapiens, UniProt P50549 1-477); details: protein: recombinant; tags: N-terminal GST; dsDNA, one strand shown
# Summary of the method: as §1
# ETV1, sequence (P50549 whole entry): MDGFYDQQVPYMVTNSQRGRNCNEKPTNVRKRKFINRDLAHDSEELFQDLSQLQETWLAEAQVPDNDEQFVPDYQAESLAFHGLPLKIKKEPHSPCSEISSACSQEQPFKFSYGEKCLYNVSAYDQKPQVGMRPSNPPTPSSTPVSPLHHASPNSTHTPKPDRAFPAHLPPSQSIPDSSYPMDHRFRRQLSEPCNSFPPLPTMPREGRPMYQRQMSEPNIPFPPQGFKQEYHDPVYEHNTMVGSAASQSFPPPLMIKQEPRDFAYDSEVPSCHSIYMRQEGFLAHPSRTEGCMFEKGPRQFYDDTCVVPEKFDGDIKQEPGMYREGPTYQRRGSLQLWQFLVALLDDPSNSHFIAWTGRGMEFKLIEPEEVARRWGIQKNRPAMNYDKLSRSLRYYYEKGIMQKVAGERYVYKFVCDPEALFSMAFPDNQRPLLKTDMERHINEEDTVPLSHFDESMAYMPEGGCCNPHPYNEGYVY
# ETV5, sequence (P41161 whole entry): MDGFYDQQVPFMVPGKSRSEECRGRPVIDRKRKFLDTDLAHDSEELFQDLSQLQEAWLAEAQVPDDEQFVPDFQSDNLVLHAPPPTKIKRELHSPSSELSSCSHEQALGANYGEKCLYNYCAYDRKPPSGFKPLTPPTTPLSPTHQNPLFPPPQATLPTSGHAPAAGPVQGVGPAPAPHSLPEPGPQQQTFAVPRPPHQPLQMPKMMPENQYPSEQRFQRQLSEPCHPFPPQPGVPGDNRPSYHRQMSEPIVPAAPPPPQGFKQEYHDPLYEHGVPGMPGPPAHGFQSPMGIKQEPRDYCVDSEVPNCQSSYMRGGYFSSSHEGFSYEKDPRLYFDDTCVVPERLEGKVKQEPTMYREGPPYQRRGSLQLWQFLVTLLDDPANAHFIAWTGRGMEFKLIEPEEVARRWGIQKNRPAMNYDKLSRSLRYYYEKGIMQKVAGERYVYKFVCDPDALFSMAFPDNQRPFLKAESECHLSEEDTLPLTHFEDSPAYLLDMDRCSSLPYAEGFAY
# HSF1, sequence (Q00613 whole entry): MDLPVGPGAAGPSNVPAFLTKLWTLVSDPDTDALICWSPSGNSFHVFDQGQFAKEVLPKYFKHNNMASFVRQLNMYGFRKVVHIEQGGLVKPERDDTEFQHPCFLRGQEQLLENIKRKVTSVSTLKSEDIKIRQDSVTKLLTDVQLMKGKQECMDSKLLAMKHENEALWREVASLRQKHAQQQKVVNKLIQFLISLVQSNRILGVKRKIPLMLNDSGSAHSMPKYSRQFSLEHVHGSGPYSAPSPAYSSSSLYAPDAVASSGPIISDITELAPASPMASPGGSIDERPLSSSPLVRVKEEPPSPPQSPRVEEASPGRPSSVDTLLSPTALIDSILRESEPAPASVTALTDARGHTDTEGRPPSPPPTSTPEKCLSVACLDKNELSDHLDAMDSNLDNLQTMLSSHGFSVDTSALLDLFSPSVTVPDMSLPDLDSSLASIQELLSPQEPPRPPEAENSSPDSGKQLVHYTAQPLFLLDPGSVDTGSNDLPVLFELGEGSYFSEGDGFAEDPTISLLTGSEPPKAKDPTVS
# CRX, sequence (O43186 whole entry): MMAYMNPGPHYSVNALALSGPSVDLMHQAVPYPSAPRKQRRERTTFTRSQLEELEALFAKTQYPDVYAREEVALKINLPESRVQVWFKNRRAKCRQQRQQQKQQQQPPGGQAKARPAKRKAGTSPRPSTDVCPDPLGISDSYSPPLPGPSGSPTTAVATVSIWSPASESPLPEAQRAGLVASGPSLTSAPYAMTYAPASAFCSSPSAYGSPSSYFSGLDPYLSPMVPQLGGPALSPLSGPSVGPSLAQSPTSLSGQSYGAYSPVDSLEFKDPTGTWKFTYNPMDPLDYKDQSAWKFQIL
# ELF4, sequence (Q99607 whole entry): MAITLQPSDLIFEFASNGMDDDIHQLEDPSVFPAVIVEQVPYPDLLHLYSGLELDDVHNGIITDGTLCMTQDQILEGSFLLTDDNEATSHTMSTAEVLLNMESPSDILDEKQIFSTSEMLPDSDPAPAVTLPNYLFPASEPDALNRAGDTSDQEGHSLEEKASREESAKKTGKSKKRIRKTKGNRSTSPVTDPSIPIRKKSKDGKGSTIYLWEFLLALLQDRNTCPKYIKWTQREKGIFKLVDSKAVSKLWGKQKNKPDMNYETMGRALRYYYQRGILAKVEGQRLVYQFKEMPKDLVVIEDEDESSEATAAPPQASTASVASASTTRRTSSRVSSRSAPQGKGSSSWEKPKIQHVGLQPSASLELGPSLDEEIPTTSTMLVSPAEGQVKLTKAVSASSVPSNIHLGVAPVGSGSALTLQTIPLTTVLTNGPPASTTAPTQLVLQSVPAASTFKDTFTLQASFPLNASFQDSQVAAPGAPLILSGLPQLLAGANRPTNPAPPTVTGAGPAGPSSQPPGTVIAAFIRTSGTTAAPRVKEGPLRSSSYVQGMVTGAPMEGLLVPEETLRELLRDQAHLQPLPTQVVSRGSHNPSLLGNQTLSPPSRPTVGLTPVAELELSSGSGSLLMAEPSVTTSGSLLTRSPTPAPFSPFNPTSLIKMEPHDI
Sequence,binding signal [1],binding signal [2],binding signal [3],binding signal [4],binding signal [5],binding signal [6],binding signal [7],binding signal [8],binding signal [9],binding signal [10]
AATCAC,"1.09 fold enrichment (6-mer frequency, TF over GST control)","1.14 fold enrichment (6-mer frequency, TF over GST control)","1.08 fold enrichment (6-mer frequency, TF over GST control)","1.08 fold enrichment (6-mer frequency, TF over GST control)","1.09 fold enrichment (6-mer frequency, TF over GST control)","1.11 fold enrichment (6-mer frequency, TF over GST control)","1.18 fold enrichment (6-mer frequency, TF over GST control)","1.12 fold enrichment (6-mer frequency, TF over GST control)","1.3 fold enrichment (6-mer frequency, TF over GST control)","1.08 fold enrichment (6-mer frequency, TF over GST control)"
GCCCTT,"1.19 fold enrichment (6-mer frequency, TF over GST control)","1.16 fold enrichment (6-mer frequency, TF over GST control)","1.11 fold enrichment (6-mer frequency, TF over GST control)","1.1 fold enrichment (6-mer frequency, TF over GST control)","1.13 fold enrichment (6-mer frequency, TF over GST control)","1.19 fold enrichment (6-mer frequency, TF over GST control)","1.28 fold enrichment (6-mer frequency, TF over GST control)","1.29 fold enrichment (6-mer frequency, TF over GST control)","1.06 fold enrichment (6-mer frequency, TF over GST control)","1.17 fold enrichment (6-mer frequency, TF over GST control)"
AAACAC,"1.31 fold enrichment (6-mer frequency, TF over GST control)","1.24 fold enrichment (6-mer frequency, TF over GST control)","1.09 fold enrichment (6-mer frequency, TF over GST control)","1.24 fold enrichment (6-mer frequency, TF over GST control)","1.34 fold enrichment (6-mer frequency, TF over GST control)","1.27 fold enrichment (6-mer frequency, TF over GST control)","1.36 fold enrichment (6-mer frequency, TF over GST control)","1.33 fold enrichment (6-mer frequency, TF over GST control)","1.05 fold enrichment (6-mer frequency, TF over GST control)","1.26 fold enrichment (6-mer frequency, TF over GST control)"
GCTCAA,"1.07 fold enrichment (6-mer frequency, TF over GST control)","1.12 fold enrichment (6-mer frequency, TF over GST control)","1.16 fold enrichment (6-mer frequency, TF over GST control)","1.19 fold enrichment (6-mer frequency, TF over GST control)","1.16 fold enrichment (6-mer frequency, TF over GST control)","1.03 fold enrichment (6-mer frequency, TF over GST control)","1.1 fold enrichment (6-mer frequency, TF over GST control)","1.11 fold enrichment (6-mer frequency, TF over GST control)","1.31 fold enrichment (6-mer frequency, TF over GST control)","1.1 fold enrichment (6-mer frequency, TF over GST control)"
CCTGCT,"1.67 fold enrichment (6-mer frequency, TF over GST control)","1.64 fold enrichment (6-mer frequency, TF over GST control)","1.34 fold enrichment (6-mer frequency, TF over GST control)","1.71 fold enrichment (6-mer frequency, TF over GST control)","1.69 fold enrichment (6-mer frequency, TF over GST control)","1.73 fold enrichment (6-mer frequency, TF over GST control)","1.59 fold enrichment (6-mer frequency, TF over GST control)","1.47 fold enrichment (6-mer frequency, TF over GST control)","1.38 fold enrichment (6-mer frequency, TF over GST control)","1.68 fold enrichment (6-mer frequency, TF over GST control)"
TGTTCC,"1.69 fold enrichment (6-mer frequency, TF over GST control)","1.71 fold enrichment (6-mer frequency, TF over GST control)","1.85 fold enrichment (6-mer frequency, TF over GST control)","2 fold enrichment (6-mer frequency, TF over GST control)","1.64 fold enrichment (6-mer frequency, TF over GST control)","1.49 fold enrichment (6-mer frequency, TF over GST control)","1.78 fold enrichment (6-mer frequency, TF over GST control)","1.6 fold enrichment (6-mer frequency, TF over GST control)","1.21 fold enrichment (6-mer frequency, TF over GST control)","1.86 fold enrichment (6-mer frequency, TF over GST control)"
AAATAT,"1.28 fold enrichment (6-mer frequency, TF over GST control)","1.36 fold enrichment (6-mer frequency, TF over GST control)","1.29 fold enrichment (6-mer frequency, TF over GST control)","1.43 fold enrichment (6-mer frequency, TF over GST control)","1.34 fold enrichment (6-mer frequency, TF over GST control)","1.24 fold enrichment (6-mer frequency, TF over GST control)","1.49 fold enrichment (6-mer frequency, TF over GST control)","1.54 fold enrichment (6-mer frequency, TF over GST control)","1.39 fold enrichment (6-mer frequency, TF over GST control)","1.39 fold enrichment (6-mer frequency, TF over GST control)"
